PGK inhibitor = blocks T. brucei phosphoglycerate kinase. P07378. PGK/GAPDH coupled, Kinase-Glo luminescence, 60 min. Potency, µM (top dose mostly 57.5 µM), without a hit: at the highest dose activity change, negative = inhibition, hits mostly inhibitors. 380,000 compounds, 0.043% hits. AID 602233; also: % is scaled to controls: 0 for no effect and ±100 for the full control effect; nearly all actives have a fitted effect of over 60% in size
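Recombinant glycosomal PGK reaction used 1,3-bisphosphoglycerate generated in-well by GAPDH (100nM final) in 100mM TEA pH 7.6, 5mM MgCl2, 0.01% Tween-20. After 60 minutes at room temperature, ATP was read by Kinase-Glo Plus luminescence end-point.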
POLK inh = DNA polymerase kappa (human) inhibition; purified Pol kappa, fluorescent DNA synthesis assay, 10 min; Potency, µM (top dose mostly 107 µM), without a hit: top-dose activity, negative = inhibition, usual class: inhibitors; 400,000 compounds, 0.53% hits; also: % is scaled to controls: 0 for no effect and ±100 for the full control effect
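10 nM Pol kappa was preincubated with compounds for 15 min at room temperature. Reaction started with 50 nM (final) substrate. Fluorescence read kinetically at 0 and 10 min.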
POLH inh = inhibitors of human DNA polymerase eta; AID 588591; Potency, µM (top dose mostly 114 µM), without a hit: at the top dose activity change, negative = inhibition, usual class: inhibitors; recombinant Pol eta, fluorescent DNA replication assay; 390,000 compounds, 1.2% hits; Q9Y253; also: % is scaled to controls: 0 for no effect and ±100 for the full control effect
Target sequence (Q9Y253 whole entry, looked up): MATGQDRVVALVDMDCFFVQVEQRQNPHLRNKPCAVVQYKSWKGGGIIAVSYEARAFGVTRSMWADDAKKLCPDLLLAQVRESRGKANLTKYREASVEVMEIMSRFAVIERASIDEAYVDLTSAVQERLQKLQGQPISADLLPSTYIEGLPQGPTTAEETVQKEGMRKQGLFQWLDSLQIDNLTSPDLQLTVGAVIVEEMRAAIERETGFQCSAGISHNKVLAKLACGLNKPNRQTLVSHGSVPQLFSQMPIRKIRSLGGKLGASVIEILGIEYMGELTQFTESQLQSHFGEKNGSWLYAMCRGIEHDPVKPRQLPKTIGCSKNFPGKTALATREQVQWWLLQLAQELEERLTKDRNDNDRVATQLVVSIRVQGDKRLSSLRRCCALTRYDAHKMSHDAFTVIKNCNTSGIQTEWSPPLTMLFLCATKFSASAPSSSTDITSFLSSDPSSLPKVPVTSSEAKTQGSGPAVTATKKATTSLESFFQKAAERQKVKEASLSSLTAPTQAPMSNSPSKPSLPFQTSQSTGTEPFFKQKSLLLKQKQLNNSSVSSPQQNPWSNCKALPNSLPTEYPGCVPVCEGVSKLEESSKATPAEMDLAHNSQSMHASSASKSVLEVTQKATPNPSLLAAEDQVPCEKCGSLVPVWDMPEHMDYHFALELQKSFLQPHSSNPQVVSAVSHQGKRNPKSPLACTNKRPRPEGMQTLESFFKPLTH
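Pol eta (10 nM) was preincubated with compounds for 15 min at room temperature, after which fluorescent replication substrate (50 nM final) was added to start the reaction. Fluorescence was read kinetically at 0 and 10 min.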
POLI inh = inhibitors of human DNA polymerase iota. 390,000 compounds, 1% hits. Q9UNA4. Pol iota fluorescent replication assay, 10 min. Potency, µM (highest dose often 115 µM), without a hit: top-dose activity, negative = inhibition, usual class: inhibitors
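Pol iota at 10 nM preincubated 15 min with compounds at room temperature; reaction started with fluorescent substrate, 50 nM final. Fluorescence read kinetically at 0 and 10 min; buffer-only wells as negative control.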
FEN1 inh = human FEN1 inhibition | P39748 | Recombinant FEN1 flap cleavage, fluorescence, 15 min | Potency, µM (series often up to 114 µM), for inactives: at the top dose activity change, negative = inhibition, usual class: inhibitors | 390,000 compounds, 0.35% hits | AID 588795; also: % is scaled to controls: 0 for no effect and ±100 for the full control effect; nearly all actives have a fitted effect of over 65% in size
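Compounds are tested as a concentration series against 10 nM FEN1; after a 15 min room-temperature preincubation, 50 nM substrate starts cleavage, with plate reads at 0 and 15 min. Normalized responses are fitted by a Hill equation.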
Pol beta inh = blocks human DNA polymerase beta activity. P06746. Pol beta primer extension/strand displacement, fluorescence kinetic. Potency, µM (titrated, usually from 114 µM), for inactives: top-dose activity change, negative = inhibition, hits mostly inhibitors. 340,000 compounds, 1.3% hits. AID 485314; also: % is scaled to controls: 0 for no effect and ±100 for the full control effect
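Values derive from four-parameter Hill fits of normalized kinetic data: reads at 0 and 10 min following addition of 50 nM substrate to 10 nM Pol beta preincubated 15 min with compound.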
* hit, by the source's call; ! = a repeat was not active; [ ] = another dose, or the depositor's remark. In the library only some 2.4% were active in any assay of this set; here they are far more common. Calls follow the shape of the dose curve; as a rule, active = well fitted curve in the direction sought with a large enough effect; inconclusive = small, poorly fitted or top-dose-only effect, or another doubt; inactive = no such curve, though single readings can be large; an effect the other way counts as inactive or inconclusive. Potency is read from the fitted curve at half-maximal effect.

Results for CC(C)(C)c1nnc(NS(=O)(=O)c2cc(Cl)ccc2Cl)s1 ?
PGK inhibitor: -3%; POLK inh: -11%; POLH inh: -2%; POLI inh: 0%; FEN1 inh: -4%; Pol beta inh: 2%

Results for Cn1ncc(S(=O)(=O)Cc2ccccc2)c(Br)c1=O ?
POLK inh: -10%[60.1 µM]

What do the screens show for `O=C1/C(=C\c2ccc(O)c(O)c2)SC(=S)N1Cc1ccccc1`?
PGK inhibitor: -17%; POLK inh: -24%; POLH inh: -30%; POLI inh: 22µM*; FEN1 inh: inconclusive; Pol beta inh: inconclusive

How did Cc1c(C)n(Cc2ccccc2)c2ccc(C(=O)NCC(C)c3ccccc3)cc12 (stereo unspecified) do in these assays?
PGK inhibitor: -7%; POLK inh: -23%; POLH inh: -17%; POLI inh: 35%; FEN1 inh: -8%; Pol beta inh: 4%

Results for Cc1ccc(CNC(=O)c2ccc(Cn3nc(C)c(Cl)c3C)o2)cc1 ?
PGK inhibitor: -1%; POLK inh: -17%; POLH inh: inconclusive; POLI inh: inconclusive; FEN1 inh: 5%; Pol beta inh: 50µM*

How did O=C(CSc1nnc(SCC(=O)c2ccco2)s1)c1ccco1 do in these assays?
PGK inhibitor: -16%; POLK inh: inconclusive; POLH inh: 16µM*; POLI inh: inconclusive; FEN1 inh: -9%; Pol beta inh: 32µM*

Results for COc1ccc(CCNC(=O)c2cc3c(=O)n4ccccc4nc3n(CCCN3CCOCC3)c2=N)cc1OC ?
PGK inhibitor: 1%; POLK inh: -15%; POLH inh: -24%; POLI inh: inconclusive; FEN1 inh: -11%; Pol beta inh: 35µM*

How did O=C1c2cccc3c(O)ccc(c23)C(=O)N1Cc1ccco1 do in these assays?
PGK inhibitor: -2%; POLK inh: inconclusive; POLH inh: 32µM*; POLI inh: 20µM*; FEN1 inh: inconclusive; Pol beta inh: inconclusive

Results for Cc1ccc(Cn2c(=O)c3cccnc3n(CC(=O)Nc3cccc(C(F)(F)F)c3)c2=O)cc1 ?
PGK inhibitor: 8%; POLK inh: -30%; POLH inh: inconclusive; POLI inh: 89µM*!; FEN1 inh: inconclusive; Pol beta inh: -125%

What do the screens show for `COc1ccccc1NC(=O)CSc1nncn2c1cc1sccc12`?
PGK inhibitor: -11%; POLK inh: 6%; POLH inh: -18%; POLI inh: 23%; FEN1 inh: 1%; Pol beta inh: -4%

What do the screens show for `CC(C)(C)n1ncc2c(=O)n(Cc3ccc(C#N)cc3)cnc21`?
POLK inh: inconclusive; POLI inh: inconclusive; FEN1 inh: -136%

Results for CC(OC(=O)c1ccc(-n2cnnn2)cc1)C(=O)Nc1ccc(F)c(F)c1F (stereo unspecified) ?
PGK inhibitor: -11%; POLK inh: inconclusive; POLH inh: 56µM*; POLI inh: 40µM*; FEN1 inh: -22%

Results for CC1=NN(c2cccc(F)c2)C(=O)/C1=C/c1ccc(N(C)C)cc1 ?
PGK inhibitor: 8%; POLK inh: -2%; POLH inh: 1%; POLI inh: 144%; FEN1 inh: -1%; Pol beta inh: 15%

What do the screens show for `O=C1C=C(Nc2ccccc2O)c2ccccc2C1=O`?
PGK inhibitor: inactive; POLK inh: -9%; POLH inh: 25µM*; POLI inh: 32µM*; FEN1 inh: -8%; Pol beta inh: 10%

Results for CC(=O)OC1C=C[C@@H](OC(C)=O)C1 (stereo partly specified) ?
POLK inh: 13%[60.1 µM]

Results for Cc1ccc(C(=O)Oc2coc(CSc3nnc(NC(=O)C4CC4)s3)cc2=O)cc1 ?
PGK inhibitor: -5%; POLK inh: -14%; POLH inh: inconclusive; POLI inh: inconclusive; FEN1 inh: 6%; Pol beta inh: 1%

How did CN(CC(=O)Nc1cccc(F)c1)C(=O)CSc1ccccc1F do in these assays?
PGK inhibitor: -13%; POLK inh: -18%; POLH inh: -16%; POLI inh: inconclusive; FEN1 inh: -10%; Pol beta inh: 45µM*

Results for CN(C)c1ccc(/C=C\C=C/c2ccnc3ccccc23)cc1 ?
POLK inh: inconclusive; POLI inh: -22%; FEN1 inh: 50µM*

Results for O=C(O)c1c2c(nc3ccc(S(=O)(=O)N4CCC(C(=O)N5CCCCC5)CC4)cc13)CCCC2 ?
PGK inhibitor: inactive; POLK inh: inconclusive; POLH inh: 32µM*; POLI inh: inconclusive; FEN1 inh: -5%; Pol beta inh: -2%

What do the screens show for `CC1=NN(c2ccc(C)cc2C)C(=O)C1C(c1cccc(O)c1)C1C(=O)N(c2ccc(C)cc2C)N=C1C` (stereo unspecified)?
PGK inhibitor: -2%; POLK inh: -4%; POLH inh: -21%; POLI inh: 1.3µM*; FEN1 inh: -5%; Pol beta inh: 36%

Results for CCOc1ccc(C2C(C(=O)Nc3ccccc3)=C(C)N=c3s/c(=C/c4cccc(OCC(=O)O)c4)c(=O)n32)cc1 (stereo unspecified) ?
PGK inhibitor: -6%; POLK inh: -11%; POLH inh: inconclusive; POLI inh: inconclusive; FEN1 inh: 2%; Pol beta inh: -28%

Results for Cn1c(=O)c(C#N)c(-c2ccc(F)cc2)c2cc(C(=O)c3cc(Cl)cc(Cl)c3O)cnc21 ?
PGK inhibitor: 2%; POLK inh: -52%; POLH inh: 40µM*; POLI inh: inconclusive; FEN1 inh: -8%; Pol beta inh: inconclusive

What do the screens show for `CC[C@H](C)/C=C(C)/C=C/C(=O)Cc1cc(O)c(C)c(O)c1C=O`?
PGK inhibitor: -10%; POLK inh: -40%; POLH inh: 50µM*; POLI inh: inconclusive; FEN1 inh: -23%; Pol beta inh: inconclusive

Results for COc1ccc(/C=c2\[nH]c(=O)/c(=C/c3ccc(OC)c(OC)c3)[nH]c2=O)cc1OC ?
POLK inh: -8%; POLI inh: 11%; FEN1 inh: -9%

Results for CS(=O)(=O)c1ccc(NC(=O)COc2ccccc2C(=O)Nc2ccccc2)cc1 ?
POLK inh: -6%; POLI inh: 12%; FEN1 inh: 1%

What do the screens show for `O=c1c2ccccc2oc2ccc(-c3ccoc3)cc12`?
POLK inh: inconclusive; POLI inh: 14µM*; FEN1 inh: inconclusive

What do the screens show for `CC1(OC(=O)C2CCCC2)C(=O)C=C2C=C(c3ccsc3)N(C3CCCCC3)C=C2C1=O` (stereo unspecified)?
PGK inhibitor: -17%; POLK inh: -22%; POLH inh: -4%; POLI inh: 37%; FEN1 inh: -24%; Pol beta inh: -18%

Results for Cc1ccc(C(=O)O)cc1NC(=S)NC(=O)c1ccc(-c2ccc(Cl)cc2)o1 ?
PGK inhibitor: -5%; POLK inh: -12%; POLH inh: 50µM*; POLI inh: -9%; FEN1 inh: -9%; Pol beta inh: 23%

Screening data as filed in PubChem BioAssay.
